Bioassay records (PubChem)
BL2 CD40 inh = CD40 pathway inhibition in BL2 cells | BL2 NF-kB luciferase reporter, CD40L-induced, 4 h | hit rate 0.94% among 83,000 | inhibition, % at 10 µM;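 active = mean inhibition of at least 50% with a set share of replicates also reaching that level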;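 note: 0% = neutral control wells and 100% = IKK inhibitor VII at 50 µM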
The depositor's hits bear a star; + = active, no number; ! = not confirmed by another sample; [ ] = dose if it differs, or a comment. Shown is part of a subset that was picked to be rich in hits.

SMILES | BL2 CD40 inh
N#CCC(=O)Nc1ccc(C(=O)OCC(=O)c2ccc3c(c2)OCO3)cc1 | -63.4
Cc1ccc2nc(-c3cc(-c4ccccc4)no3)cn2c1 | 63.3*
Cc1ccc(-c2nn3c(C)nnc3c3ccccc23)cc1S(=O)(=O)NCc1ccccc1 | 43.5*
O=C(CC(=O)Nc1ccccn1)Nc1ccccn1 | 7.8
COC(=O)CNC(=O)c1cccc(Cl)c1 | 12.7
CN1C(=O)c2cc(NC(=O)Cc3cccs3)ccc2OC[C@@H]2O[C@H](CC(=O)NCC3CC3)CC[C@H]21 | -3.5
CCCNC(=O)N1[C@H](CO)[C@H](c2ccc(C3=CCCC3)cc2)[C@H]1CNC(C)=O | 0.9
COc1ccc(-c2cc(-c3ccccc3)c(-c3ccccc3)nn2)cc1 | -16.3
COc1ccc2c3c(n(C)c2c1)[C@H](CO)NCC31CN(Cc2cc(-c3ccccc3)on2)C1 | 0.2
Cc1ccc(S(=O)(=O)CC(=O)N2CCN(c3ccc([N+](=O)[O-])cc3)CC2)cc1 | 21.6
C/C=C/c1ccc([C@@H]2[C@H](CO)N(C(=O)CC)[C@H]2CNC(=O)CC2CC2)cc1 | 2.7
COc1ccc(NC(=O)O/N=C/c2c(C)nn(C(C)(C)C)c2C)cc1 | 64.0*
COC(=O)c1c(C(=O)OC)c(C)n(Cc2ccco2)c1C | 10.8
NC1=C(Cl)C(=O)c2ccc(S(N)(=O)=O)cc2C1=O | 59.5*
CN1C(=O)c2cc(NC(=O)C3CC3)ccc2OC[C@H]2O[C@@H](CC(=O)NCc3ccccc3F)CC[C@@H]21 | 2.3
COc1ccc(S(=O)(=O)N2[C@@H]3CNC[C@H]2C3c2ccc(-c3cccc(C)c3)cc2)cc1 (some centres not stated) | -3.0
N#CC1(NC(=O)COC(=O)c2ccc(Cl)nc2)CCCCC1 | 3.3
COCCNC(=O)C[C@@H]1C[C@@H]2c3cc(NC(=O)NC4CCCCC4)ccc3O[C@@H]2[C@H](CO)O1 | -3.3
Fc1cccc(CN2[C@@H]3CNC[C@H]2C3c2ccc(-c3ccncc3)cc2)c1 (some centres not stated) | -8.9[25 µM]
COc1ccc(S(=O)(=O)N2CC[C@@H]3[C@@H](CO)Nc4ccc(-c5ccccc5F)cc4[C@@H]32)cc1 | 16.8[25 µM]
COCCNC(=O)c1cc2c(c(-c3cccc(C4=CCCC4)c3)n1)[C@@H](CCO)N([S@](=O)C(C)(C)C)C2 | -17.1
N#C[C@@H]1[C@@H](c2ccccc2C2=CCCC2)[C@H](CO)N1C(=O)C1CCC1 | 9.1[25 µM]
O=C(c1cccc(F)c1)N1CC[C@@H]2[C@@H](CO)Nc3ccc(-c4ccccc4)cc3[C@@H]21 | -0.6
c1ccc(CCSc2nccn2-c2ccccc2)cc1 | +
O=C1C(=Cc2ccccc2[N+](=O)[O-])Cc2ccccc21 | 49.5*
SMILES | BL2 CD40 inh
CN(C)CC(=O)Nc1ccc2c(c1)C(=O)N(C)[C@H]1CC[C@H](CC(=O)Nc3cccc(Cl)c3)O[C@@H]1CO2 | 4.2[25 µM]
O=C(Nc1ccc2c(c1)[C@H]1C[C@H](CC(=O)N3CCCCC3)O[C@@H](CO)[C@H]1O2)NC1CCCC1 | -2.3
C[C@H](CO)N1C[C@H](C)[C@@H](CN(C)S(=O)(=O)c2cn(C)cn2)OCc2ccccc2-c2c(n(C)c3ccccc23)C1=O | 7.0[25 µM]
COc1cn(-c2ccccc2)nc1C(=O)Nc1ccccc1 | -76.3
CO[C@@H](CN(C)S(=O)(=O)c1ccc(Cl)cc1)[C@H](C)CN(Cc1ccccc1Cl)[C@@H](C)CO | 33.6*
O=C(CCl)N=c1sccn1Cc1ccc(Cl)cc1Cl | 88.9*
N#C[C@H]1[C@H](c2ccccc2)[C@H](CO)N1S(=O)(=O)c1ccc(-c2ccccc2)cc1 | -8.8[25 µM]
CC(C)NC(=O)Nc1ccc2c(c1)C(=O)N(C)C[C@H](C)[C@@H](CN(C)S(C)(=O)=O)O2 | 3.6
CN1C(=O)c2cc(NC(=O)Nc3ccccc3F)ccc2OC[C@H]2O[C@@H](CC(=O)NCCc3ccncc3)CC[C@@H]21 | -12.7[25 µM]
CCSc1nc2c([nH]1)c(=O)n(C)c(=S)n2C | 0.2
CC(=O)Nc1ccc(S(=O)(=O)CC(=O)CS(=O)(=O)c2ccc(NC(C)=O)cc2)cc1 | 5.4
CCC(=O)N1[C@H](CN(C)C(C)=O)[C@H](c2ccc(-c3cccc(F)c3)cc2)[C@@H]1CO | 7.9
CN(C)C(=O)c1cccc(-c2ccc3c(c2)[C@@H]2[C@@H](CCN2C(=O)C2CCCCC2)[C@H](CO)N3)c1 | 4.7
COc1ccccc1C(=O)COC(=O)c1cccs1 | -58.4
CO[C@H]1CN(C)C(=O)c2ccc(NC(=O)C3CCCC3)cc2OC[C@H](C)NC[C@@H]1C | -8.3
CN(C)S(=O)(=O)c1ccc(NC=O)cc1 | 27.0*
C[C@@H]1CN([C@H](C)CO)C(=O)c2c(c3ccccc3n2C)-c2ccccc2CO[C@H]1CN(C)C(=O)[C@H](C)c1ccccc1 | 12.5
COc1ccccc1-c1cnn2c(NCCc3ccccc3)cc(C)nc12 | -52.9
CO[C@H]1CN(C)C(=O)c2ccc(NC(=O)C3CCCC3)cc2OC[C@@H](C)N(CC2CC2)C[C@@H]1C | 0.3
Fc1cccc(CN2C[C@@H]3N[C@H](C2)C3c2ccc(/C=C/c3ccccc3)cc2)c1 (some centres not stated) | 11.7[25 µM]
c1cc2nncn2nc1N1CCCC1 | 11.6
COc1cc(CNCCc2c[nH]c3ccccc23)cc(Cl)c1OCC(N)=O | 46.7*
CC(=O)Nc1ccc2c(c1)CC(=O)N(C)C[C@@H](C)[C@@H](CN(C)C)O2 | -1.6
CNC[C@@H]1Oc2ccc(NS(C)(=O)=O)cc2CC(=O)N(C)C[C@@H]1C | 4.0
Cc1cc(C)c2c(N)c(C(=O)NC3CC3)sc2n1 | -5.4
SMILES | BL2 CD40 inh
COc1ccccc1-c1cn(CC[C@@H]2CC[C@@H](NC(=O)C3CCCC3)[C@H](CO)O2)nn1 | -6.3
COC(=O)C(CC(C)C)NC(=O)C(N)Cc1ccccc1 (configuration not stated) | 11.5
Cc1nnc(NC(=O)c2cc3ccccc3o2)s1 | -71.8
CCCCCC(=O)Nc1cccc2ccccc12 | -12.6
Nn1c(-c2ccccn2)nnc1-c1ccccn1 | -36.4
COCC(=O)Nc1ccc2c(c1)OC[C@@H](C)N(CCc1ccccc1)C[C@@H](C)[C@H](OC)CN(C)C2=O | 6.2
OC[C@@H]1[C@@H](c2ccccc2)C2(CN(CC3CC3)C2)N1Cc1ccc(F)cc1 | 27.3[25 µM]
O=C(NCCc1ccc2c(c1)OCCO2)c1cccc(S(=O)(=O)N2CCCC2)c1 | 43.1*
COc1cccc(-c2cccc(-c3nc(C(=O)NCC(F)(F)F)cc4c3[C@@H](CCO)N([S@](=O)C(C)(C)C)C4)c2)c1 | 5.0
N#C[C@H]1[C@@H](c2ccccc2C2=CCCCC2)[C@H](CO)N1S(=O)(=O)c1ccccc1 | 11.3[25 µM]
